# Assay outcomes: PubChem, National Center for Advancing Translational Sciences (NCATS)
# 12-LOX inh = inhibitors of human 12S-lipoxygenase ALOX12; purified 12hLO, xylenol orange hydroperoxide absorbance; Potency, µM (doses to about 108 µM), for the others: top-dose activity change, negative = inhibition, hits mostly inhibitors; 580,000 tested, 1.1% active
#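 Purified human 12hLO (150 nM final) in 25 mM Hepes, 0.01% Triton X-100, pH 7.0 was preincubated 15 min at room temperature with compound. Then 40 uM arachidonic acid was added, 30 min. Hydroperoxide was read by Fe-XO absorbance ratio 573/405 nm.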
# Gal4-VP16 FLuc = Gal4-VP16 reporter inhibition counter-screen. Potency, µM (titrated, usually from 53.6 µM), for the others: top-dose activity, negative = inhibition, usual class: inhibitors. 310,000 tested, 3.5% active. Drosophila S2 Gal4-VP16 UAS-luciferase, luminescence, 20 h. AID 2546;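 further: Gal4-VP16 expression switched on by copper sulfate through the metallothionein promoter; nearly all actives have a fitted effect of over 50% in size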
# ELG1 repair inh = ELG1-dependent DNA repair inhibition; 330,000 tested, 2.3% active; Potency, µM (highest dose often 46.1 µM), for the others: at the highest dose activity change, negative = inhibition, hits mostly inhibitors; HEK293T ELG1-luciferase reporter, luminescence, 16 h; DNA damage induced by 5-fluorouridine; further: nearly all actives have a fitted effect of over 55% in size
#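 Reporter activity after DNA damage by 5-fluorouridine is monitored. Compound-treated cells incubate 16 hr at 37 °C, then ONE-Glo is added for 30 min before luminescence reading.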
# TDP1 cell noCPT = qHTS for Inhibitors of human tyrosyl-DNA phosphodiesterase 1 (TDP1): qHTS in cells in absence of CPT. 420,000 tested, 15% active. DT40 Tdp1-/- hTDP1 cells, no CPT, ATP luminescence, 48 h. Potency, µM (series often up to 46.2 µM), inactives show at the top dose activity change, negative = growth inhibition, usual class: inhibitors. AID 686978, 2013; further: nearly all actives have a fitted effect of over 55% in size
#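 Stably hTDP1-transfected Tdp1-null chicken DT40 cells were treated with library compounds minus camptothecin and grown for at least 48 hr at 37 °C, after which cellular ATP was quantified by luminescence.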
# TDP1 cell CPT = growth inhibition of DT40 Tdp1-/-;hTDP1 cells with camptothecin (screen for TDP1 inhibitors) | chicken DT40 Tdp1-/-;hTDP1 cells + 20 nM CPT, ATP luminescence, 48 h | Potency, µM (highest dose often 46.2 µM), for inactives: at the top dose activity change, negative = growth inhibition, hits mostly inhibitors | 420,000 tested, 12% active; further: nearly all actives have a fitted effect of over 55% in size
#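 Chicken DT40 Tdp1-/- cells stably complemented with human TDP1 were seeded at 400 cells/well in medium containing 20 nM camptothecin, exposed to pin-transferred compounds, and grown at 37 °C for at least 48 hr. Viability was read as ATP luminescence.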
# RORgamma inh = ROR gamma (mouse) transcription inhibition; P51450; Drosophila S2 Gal4-RORgamma UAS-luciferase reporter, 20 h; Potency, µM (highest dose often 53.6 µM), for the others: at the top dose activity change, negative = inhibition, hits mostly inhibitors; 310,000 tested, 5.4% active; further: nearly all actives have a fitted effect of over 60% in size
# Target sequence (P51450 whole entry, looked up, the tested form may be a part): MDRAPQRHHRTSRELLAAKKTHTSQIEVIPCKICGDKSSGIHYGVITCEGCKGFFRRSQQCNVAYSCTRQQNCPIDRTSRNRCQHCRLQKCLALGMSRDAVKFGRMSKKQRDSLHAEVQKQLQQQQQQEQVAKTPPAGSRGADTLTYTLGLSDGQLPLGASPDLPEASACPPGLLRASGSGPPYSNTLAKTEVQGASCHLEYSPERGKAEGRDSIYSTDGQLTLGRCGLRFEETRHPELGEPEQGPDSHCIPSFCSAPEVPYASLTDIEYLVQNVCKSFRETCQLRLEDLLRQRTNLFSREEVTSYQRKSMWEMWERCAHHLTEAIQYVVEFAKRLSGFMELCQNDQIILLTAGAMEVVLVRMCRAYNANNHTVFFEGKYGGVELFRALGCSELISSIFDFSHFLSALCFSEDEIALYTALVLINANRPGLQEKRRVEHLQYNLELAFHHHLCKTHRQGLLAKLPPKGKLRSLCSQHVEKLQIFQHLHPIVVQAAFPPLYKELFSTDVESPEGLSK
#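 Drosophila S2 cells stably expressing Gal4-DBD/mouse RORγ fusion under metallothionein promoter plus UAS-luciferase; compound 1 h, then 700 uM CuSO4 induction for 20 h at ambient temperature; inhibition read as reduced luminescence.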
# Numbers without * were called inactive; ? = inconclusive; nt = no result shown; [ ] = dose if it differs, or a comment. Most compounds without a hit are left out; they make up all but 15% or so of the library. The call rests on the fitted dose curve; in most records, active means well fitted curve in the direction sought with a large enough effect; inconclusive means small, poorly fitted or top-dose-only effect, or another doubt; inactive means no such curve, though single readings can be large; an effect the other way counts as inactive or inconclusive. On the % scale 0 is the no-effect control and ±100 the full control effect; potency means the concentration at half of the fitted maximal effect.
SMILES,12-LOX inh,Gal4-VP16 FLuc,ELG1 repair inh,TDP1 cell noCPT,TDP1 cell CPT,RORgamma inh
CC1CN(S(=O)(=O)c2ccc(NC(=O)c3cc(-c4ccccc4O)n[nH]3)cc2)CC(C)O1 (configuration not stated),?,-25%,20µM*,?,21µM*,?
O=c1[nH]c(-c2ccccn2)cc2ccccc12,-10%,?,?,-21%,-28%,5µM*
Cc1nc(N)c(Cc2ccc(Cl)cc2Cl)c(N)n1,-5%,?,?,8.2µM*,12µM*,26%
COc1ccc(-c2[nH]c(-c3cccc(OC)c3)nc2SCC(=O)NC2CCCC2)cc1,-17%,-12%,?,23µM*,21µM*,?
CCOC(=O)C1CCN(C(=O)CSc2nnc(Nc3ccc(C)cc3C)s2)CC1,74%,nt,nt,nt,nt,nt
COc1ccc(CN(C(=O)c2cc(=O)c3ccc(C)cc3o2)C2CCS(=O)(=O)C2)cc1 (configuration not stated),12%,nt,nt,nt,nt,nt
O=C(NCc1ccccc1)NCC12CC3CC(CC(C3)C1)C2,0%,0%,1%,?,?,1%
O=[N+]([O-])c1ccc(Cl)c(/C=N/NC(=S)Nc2ccccc2)c1,26%,2.2µM*,?,10µM*,11µM*,0.35µM*
Cc1[nH]nc2c1C(c1ccccc1F)C(C#N)=C(N)O2 (configuration not stated),32%,nt,nt,nt,nt,nt
Cc1ccc2c(c1)-c1ccccc1C2=Nc1ccc2c(c1)Cc1ccccc1-2,-26%,nt,nt,nt,nt,nt
CCc1ccc(OCC(=O)N/N=C(\C)c2ccc(O)cc2O)cc1,6%,?,?,2.6µM*,7.3µM*,13µM*
O=[N+]([O-])c1ccc(S(=O)(=O)CC2CSc3nc4ccccc4n32)cc1 (configuration not stated),6%,?,2%,12µM*,13µM*,-25%
COc1ccc(NC(=O)C2(Cc3ccccc3)CCCCC(=O)N2)cc1F (configuration not stated),-2%,nt,nt,nt,nt,nt
C/C(=N\O)C(=O)NCc1ccccn1,13%,nt,11%,-4%,-11%,7%[0.365 µM]
Cc1cc(=O)oc2c(C)c(OCC(=O)N3CCN(C(=O)C4COc5ccccc5O4)CC3)ccc12 (configuration not stated),-13%,-5%,?,16µM*,?,23%
O=C1NCCN2CC3(CCN(C(=O)Nc4ccccc4F)CC3)CC12 (configuration not stated),142%,nt,nt,nt,nt,nt
O=C(NCc1ccccc1Cn1cccn1)c1cn[nH]c1-c1ccccc1,-1%,nt,nt,nt,nt,nt
CCc1ccc2c(c1)-c1ccccc1S(=O)(=O)N2CC(=O)Nc1ccccc1C(F)(F)F,26%,nt,nt,nt,nt,nt
O=C1NCc2ccccc2CC12CCCN2CC1=CCCCC1 (configuration not stated),15%[6.33 µM],nt,nt,nt,nt,nt
CCCCOC(=O)COc1ccc2c(C)c(CCC)c(=O)oc2c1,15%,nt,nt,nt,nt,nt
COCCCNC(=O)c1ccc(CSc2nc3cccnc3n2Cc2ccc(OC)cc2)cc1,-15%,nt,nt,16µM*,23µM*,nt
CC(OC(=O)c1ccc([N+](=O)[O-])o1)C(=O)Nc1nc(-c2ccc(F)c(F)c2)cs1 (configuration not stated),-27%,nt,?,21µM*,21µM*,nt
CCOc1ccc(CNC(=O)c2oc3c(c2C)-c2nn(Cc4cccc(Cl)c4)cc2CC3)cc1,0%,nt,nt,16µM*,18µM*,nt
C=CCN(CC=C)C(=S)NC(=O)/C=C/c1ccc(OC)cc1,-11%,-13%,13%,-28%,-7%,-21%
Cc1ccc(NC(=O)CCc2ncc(-c3ccccc3)o2)nc1,0%,nt,nt,nt,nt,nt
COc1cc(NC(=O)c2cccs2)ccc1NC(=O)Cc1ccccc1,9%,2%,?,-5%,0%,?
CC(C)(C)CNC(=O)C1(C)CCN1C(=O)Cc1ccc(-c2ccccc2)cc1 (configuration not stated),3%,nt,nt,18µM*,23µM*,nt
Cc1ccccc1CNC(=O)C1CCN(c2nnc(-n3c(C)ccc3C)s2)CC1,-6%,nt,nt,?,16µM*,nt
